Compound activity from PubChem BioAssay.
Most compounds without a hit are left out; they make up all but 1.3% or so of the library.
PREPL inhibitor – PREPL enzyme inhibitors, primary screen, biochemical, fluorescence polarization. Prolyl endopeptidase-like (Homo sapiens), Q4J6C6. recombinant PREPL, fluorescence polarization activity-based probe. inhibition, % at 5.96 µM. hit rate 0.68% among 320,000. AID 2751, 2010; in the data active = inhibition above about 43%;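 note: 0% = enzyme with DMSO and 100% = wells lacking enzyme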
Fam108B counter – mouse Fam108B serine hydrolase inhibitors, primary screen, counter-screen for RBBP9 inhibitor project, biochemical, fluorescence polarization; recombinant Fam108B, FP-Rh probe fluorescence polarization; inhibition, % at 9.51 µM; hit rate 0.33% among 300,000; AID 1947, 2009;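 active = inhibition above the screen mean inhibition plus 3 SD, computed separately per campaign, cut at about 18% in these data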;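 note: inhibitors lower polarization as less probe binds the enzyme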
LYPLA2 inh – LYPLA2 inhibitors, primary screen, counter-screen for PME1 inhibitor project, biochemical, fluorescence polarization, FP-Rh probe ABPP. hit rate 0.38% among 320,000. recombinant LYPLA2. inhibition, % at 5.9 µM. Acyl-protein thioesterase 2 (Homo sapiens), O95372;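 active = inhibition above the screen-wide mean plus 3 SD, limit set per campaign, cut at about 26% in these data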;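 note: 0% = LYPLA2 with DMSO and 100% = wells lacking LYPLA2 enzyme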
Target sequence (O95372 whole entry, looked up): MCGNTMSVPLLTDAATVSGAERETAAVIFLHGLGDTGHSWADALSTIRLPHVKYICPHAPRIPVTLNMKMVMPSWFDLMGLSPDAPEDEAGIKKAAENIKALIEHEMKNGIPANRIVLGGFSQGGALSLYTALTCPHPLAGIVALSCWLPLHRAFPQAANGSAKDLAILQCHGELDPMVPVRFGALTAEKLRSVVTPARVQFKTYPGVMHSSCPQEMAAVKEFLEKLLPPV
PME-1 inh – PME-1 inhibitors via competitive probe labeling, primary screen, biochemical, fluorescence polarization, FP-Rh probe, HTS; AID 2130, 2009; Protein phosphatase methylesterase 1 (Homo sapiens), Q9Y570; inhibition, % at 5.9 µM; recombinant PME-1; hit rate 0.53% among 320,000;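 active = inhibition above the campaign mean of all compounds plus 3 SD, cut at about 26% in these data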;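 note: competitive labeling of PME-1 active site by serine hydrolase directed probe; 0% = PME-1 with DMSO and 100% = wells lacking PME-1 enzyme; inhibitors block probe labeling so polarization falls and inhibition rises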
LYPLA1 counter – LYPLA1 inhibitors, primary screen, counter-screen for PME1 inhibitor project, biochemical, fluorescence polarization, FP-Rh probe ABPP | recombinant LYPLA1 | AID 2174, 2009 | hit rate 0.16% among 320,000 | inhibition, % at 5.9 µM | Acyl-protein thioesterase 1 (Homo sapiens), O75608;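 active = inhibition above the mean of all tested compounds plus 3 SD, set per campaign, cut at about 14% in these data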;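 note: inhibitors block serine hydrolase probe labeling of LYPLA1 so polarization falls; 0% = enzyme with DMSO and 100% = wells lacking LYPLA1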
Target sequence (O75608 whole entry, looked up): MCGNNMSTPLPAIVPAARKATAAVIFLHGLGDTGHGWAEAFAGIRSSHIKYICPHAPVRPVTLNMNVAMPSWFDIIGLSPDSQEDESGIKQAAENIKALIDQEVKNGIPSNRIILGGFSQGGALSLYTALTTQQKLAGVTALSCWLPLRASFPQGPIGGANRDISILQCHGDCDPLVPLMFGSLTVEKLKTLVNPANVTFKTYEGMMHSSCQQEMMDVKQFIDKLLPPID
LYPLA2 conf – LYPLA2 inhibitors, retest, confirmation, counter-screen for PME1 inhibitor project, biochemical, fluorescence polarization, FP-Rh probe ABPP | shares compounds with LYPLA2 inh | recombinant LYPLA2 | inhibition, % at 5.9 µM | hit rate 72% among 1,100 | AID 2232, 2010;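 active = mean inhibition across replicates above the hit cutoff set in the primary screen, cut at about 26% in these data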;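 note: blocked labeling of the enzyme by serine hydrolase FP-Rh probe lowers polarization; 0% = enzyme with DMSO and 100% = wells lacking LYPLA2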
LYPLA2 gel ABPP – LYPLA2 inhibitors in proteome, late-stage follow-up, gel-based competitive ABPP, fluorescence, assay provider. AID 652029, 2013. shares compounds with LYPLA2 inh. rhLYPLA2 in mouse brain proteome, gel ABPP FP-Rh. inhibition, % at 20 µM. hit rate 30% among 150;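 active = inhibition of LYPLA2 enzyme probe labeling above about 50%, limit read from the data; inactive = inhibition below that limit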;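 note: loss of FP-Rh probe labeling of the LYPLA2 gel band measured as band density; 0% = DMSO only control band and 100% = blank gel background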
Numbers without * were called inactive; . = not tested or not shown.

SMILES	PREPL inhibitor	Fam108B counter	LYPLA2 inh	PME-1 inh	LYPLA1 counter	LYPLA2 conf	others
COc1ccc(N2CCN(C(=O)c3ccc(CSc4ccccc4)cc3)CC2)cc1	11	1	30*	0	3	42*
CCc1ccc(S(=O)(=O)N2CCN(c3ncccn3)CC2)cc1	-63	0	-2	12	-4	.
COc1cc(NS(=O)(=O)c2c(C(=O)N3CCOCC3)c(C)n(C)c2C)cc(OC)c1OC	7	4	6	-3	-1	.
Oc1ccc(CNc2ccccc2F)c2cccnc12	1	5	-2	1	-2	.
CN(CC(=O)Nc1ccc(Cl)cc1)C(=O)c1cccc(S(=O)(=O)NCc2ccccc2)c1	7	0	4	8	1	.
Cc1cccc(N2CCN(S(=O)(=O)c3cc(-c4cc(C)no4)ccc3C)CC2C)c1 (centres undefined)	-3	-3	-2	-5	-2	.
O=C(Nc1ccc2c(c1)OCCO2)C(=O)NC1CC1	-1	-3	0	-3	-3	.
C=CC[C@@H](CC(=O)OC(C)(C)C)C(=O)OC[C@H]1CCCN1C(=O)[C@@H](CC=C)CC(=O)N(CCO)Cc1ccccc1	15	.	.	.	.	.
Cc1cc(C)n(CCCNC(=O)c2ccc(C)c(S(=O)(=O)N3CCOCC3)c2)n1	0	-3	9	-2	1	.
COc1ccc(Cl)cc1C(=O)Nc1cccc(-c2ccc3nncn3n2)c1	5	3	27*	-5	7	30*
Cc1ncc([N+](=O)[O-])n1CC(=O)Nc1ccc(Cl)cc1	10	-3	47*	1	-1	51*	LYPLA2 gel ABPP=34
O=C(c1ccc(F)cc1)C1CCN(CCn2c(=O)[nH]c3ccccc3c2=O)CC1	21	4	33*	0	8	36*
CN(C)CCCNS(=O)(=O)c1ccc(N2CCN(Cc3ccc4c(c3)OCO4)CC2)c([N+](=O)[O-])c1	17	0	-2	2	-2	.
CCN1CCN(C(=O)c2ccc3c(c2)S(=O)(=O)c2ccccc2C3=O)CC1	-8	5	40*	2	6	44*
CSc1ccc(C(=O)C2CCCN(C(=O)c3cc4cc(F)ccc4[nH]3)C2)cc1 (centres undefined)	-13	-4	36*	-3	13	41*
Cc1ccc(C(=O)N2CCC(C(=O)Nc3cccc([N+](=O)[O-])c3)CC2)cc1	11	2	32*	0	6	17
O=[N+]([O-])c1ccc(Oc2cccc(F)c2)c2ccncc12	33	-1	43*	5	6	44*
CCOC(=O)c1ccc(NC(=O)c2ccc3c(c2)C(=O)N(Cc2cccnc2)C3=O)cc1	12	3	41*	-12	3	47*
CS(=O)(=O)N(CC(=O)N1CCc2ccccc2C1)c1cccc(Br)c1	-31	1	2	0	1	.
O=C1COc2ccc(C(=O)COC(=O)c3ccccc3[N+](=O)[O-])cc2N1	4	3	16	2	-2	.
OC(COCc1cccs1)CN1CCN(c2cccc(C(F)(F)F)c2)CC1 (centres undefined)	2	1	34*	-11	3	29*
Cc1ccc(NC(=O)Cn2c([N+](=O)[O-])cnc2C)cc1Cl	23	1	57*	5	-2	51*	LYPLA2 gel ABPP=67*
CCCCCn1c(SCC(=O)OCC)nc2cc(C(=O)NCc3ccco3)ccc2c1=O	0	1	34*	0	-8	-4
O=C(Nc1ccn(C2CC(OC(=O)c3ccccc3)C(CO)O2)c(=O)n1)c1ccccc1 (centres undefined)	-5	1	26*	-3	-3	10
O=C(COc1ccc([N+](=O)[O-])cc1)N/N=C/c1cc([N+](=O)[O-])ccc1N1CCOCC1	20	5	35*	6	2	30*
O=[N+]([O-])c1ccccc1-c1nc(-c2ccc(Br)o2)no1	9	-1	32*	3	0	29*
